Laboratory results taken from the supplement of paper PMC10849652.
The full data set covers some 7,900 targets. This sample favours those with a hit. About 0.6% of all pairs of compound and target were hits.

How the values were obtained:
Experiment in all cases: log2 fold change, soluble protein after heating vs DMSO (PISA); higher = thermal stabilisation; K562 cells, 10 uM, 30 min; active = over 0.2 and 3.5 SD of the protein, either way, in both replicates (recomputed)
saracatinib = compound: CN1CCN(CCOc2cc(OC3CCOCC3)c3c(Nc4c(Cl)ccc5c4OCO5)ncnc3c2)CC1 [saracatinib]
Summary of the method: (§1)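 Aliquots of K562 cells (2×10^6 cells/mL) treated with 10 μM compound for 30 min were heated for 3 min over 48°C-58°C. After pooling and extraction in PBS with 0.5% NP-40 at 4°C, soluble protein from a 21,000xg, 90 min spin was quantified by TMTpro 16plex LC-MS/MS with channel sums equalised. Thermal stability is expressed against control samples, from duplicates, as a log2 fold change.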

sotrastaurin = compound: CN1CCN(c2nc(C3=C(c4c[nH]c5ccccc45)C(=O)NC3=O)c3ccccc3n2)CC1 [sotrastaurin]
Summary of the method: as §1

alvocidib = compound: CN1CC[C@H](c2c(O)cc(O)c3c(=O)cc(-c4ccccc4Cl)oc23)[C@H](O)C1 [alvocidib]
Summary of the method: as §1

Tubastatin A = compound: CN1CCc2c(c3ccccc3n2Cc2ccc(C(=O)NO)cc2)C1 [Tubastatin A]
Summary of the method: as §1

[1] = compound: CNC(=O)C1=CC=CC=C1NC2=NC(=NC=C2Cl)NC3=C(C=C(C=C3)N4CCOCC4)OC
Summary of the method: as §1

defactinib = compound: CNC(=O)c1ccc(Nc2ncc(C(F)(F)F)c(NCc3nccnc3N(C)S(C)(=O)=O)n2)cc1 [defactinib]
Summary of the method: as §1

rucaparib = compound: CNCc1ccc(-c2[nH]c3cc(F)cc4c3c2CCNC4=O)cc1 [rucaparib]
Summary of the method: as §1

[2] = compound: CNc1nc(-c2ccc3c(N)n[nH]c3c2)cc(N2C[C@@H](C(=O)NC3CCCCC3)CC[C@H]2C)n1
Summary of the method: as §1

encorafenib = compound: COC(=O)N[C@@H](C)CNc1nccc(-c2cn(C(C)C)nc2-c2cc(Cl)cc(NS(C)(=O)=O)c2F)n1 [encorafenib]
Summary of the method: as §1

[3] = compound: COC(=O)[C@H](CCSC)NC(=O)C1=C(C=C(C=C1)NC[C@H](CS)N)C2=CC=CC=C2
Summary of the method: as §1

[4] = compound: COC1=CC=C(C=C1)CN2C=CC3=C2C=C(C=C3)C(=O)NO
Summary of the method: as §1

filanesib = compound: CON(C)C(=O)N1N=C(c2cc(F)ccc2F)S[C@@]1(CCCN)c1ccccc1 [filanesib]
Summary of the method: as §1

zotarolimus = compound: CO[C@H]1C[C@@H]2CC[C@@H](C)[C@@](O)(O2)C(=O)C(=O)N2CCCC[C@H]2C(=O)O[C@H]([C@H](C)C[C@@H]2CC[C@H](n3cnnn3)[C@H](OC)C2)CC(=O)[C@H](C)/C=C(\C)[C@@H](O)[C@@H](OC)C(=O)[C@H](C)C[C@H](C)/C=C/C=C/C=C/1C [zotarolimus]
Summary of the method: as §1

idasanutlin = compound: COc1cc(C(=O)O)ccc1NC(=O)[C@@H]1N[C@@H](CC(C)(C)C)[C@](C#N)(c2ccc(Cl)cc2F)[C@H]1c1cccc(Cl)c1F [idasanutlin]
Summary of the method: as §1

alisertib = compound: COc1cc(Nc2ncc3c(n2)-c2ccc(Cl)cc2C(c2c(F)cccc2OC)=NC3)ccc1C(=O)O [alisertib]
Summary of the method: as §1

[5] = compound: COc1cc2nc(-c3cc(F)ccc3O)nc(N[C@@H]3CNC[C@H]3C(C)(C)O)c2cc1OC
Summary of the method: as §1

gefitinib = compound: COc1cc2ncnc(Nc3ccc(F)c(Cl)c3)c2cc1OCCCN1CCOCC1 [gefitinib]
Summary of the method: as §1

[6] = compound: COc1cccc2cc(-c3nc([C@H]4CC[C@H](C(=O)O)CC4)n4ncnc(N)c34)[nH]c12
Summary of the method: as §1

lapatinib = compound: CS(=O)(=O)CCNCc1ccc(-c2ccc3ncnc(Nc4ccc(OCc5cccc(F)c5)c(Cl)c4)c3c2)o1 [lapatinib]
Summary of the method: as §1

pictilisib = compound: CS(=O)(=O)N1CCN(Cc2cc3nc(-c4cccc5[nH]ncc45)nc(N4CCOCC4)c3s2)CC1 [pictilisib]
Summary of the method: as §1

Measured: log2 fold change

SNX12 isoform 1 (UniProt Q9UMY4)
UniProt Q9UMY4, sequence (Q9UMY4 whole entry, looked up): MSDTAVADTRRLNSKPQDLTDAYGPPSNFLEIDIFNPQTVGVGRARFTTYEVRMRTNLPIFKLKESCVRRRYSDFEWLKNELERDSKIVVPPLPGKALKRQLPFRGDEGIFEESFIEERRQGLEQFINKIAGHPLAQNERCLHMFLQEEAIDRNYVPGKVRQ
inactive: saracatinib 0.035 | sotrastaurin 0.07 | alvocidib 0 | Tubastatin A 0.013 | [1] 0.059 | defactinib -0.025 | rucaparib -0.025 | [2] -0.028 | encorafenib 0.15 | [3] -0.037 | [4] -0.029 | filanesib -0.027 | zotarolimus -0.007 | idasanutlin 0.039 | alisertib 0.005 | [5] -0.008 | gefitinib 0.035 | [6] 0.09 | lapatinib -0.006 | pictilisib -0.002

SPAST (UniProt Q9UBP0)
UniProt Q9UBP0, sequence (Q9UBP0 whole entry, looked up): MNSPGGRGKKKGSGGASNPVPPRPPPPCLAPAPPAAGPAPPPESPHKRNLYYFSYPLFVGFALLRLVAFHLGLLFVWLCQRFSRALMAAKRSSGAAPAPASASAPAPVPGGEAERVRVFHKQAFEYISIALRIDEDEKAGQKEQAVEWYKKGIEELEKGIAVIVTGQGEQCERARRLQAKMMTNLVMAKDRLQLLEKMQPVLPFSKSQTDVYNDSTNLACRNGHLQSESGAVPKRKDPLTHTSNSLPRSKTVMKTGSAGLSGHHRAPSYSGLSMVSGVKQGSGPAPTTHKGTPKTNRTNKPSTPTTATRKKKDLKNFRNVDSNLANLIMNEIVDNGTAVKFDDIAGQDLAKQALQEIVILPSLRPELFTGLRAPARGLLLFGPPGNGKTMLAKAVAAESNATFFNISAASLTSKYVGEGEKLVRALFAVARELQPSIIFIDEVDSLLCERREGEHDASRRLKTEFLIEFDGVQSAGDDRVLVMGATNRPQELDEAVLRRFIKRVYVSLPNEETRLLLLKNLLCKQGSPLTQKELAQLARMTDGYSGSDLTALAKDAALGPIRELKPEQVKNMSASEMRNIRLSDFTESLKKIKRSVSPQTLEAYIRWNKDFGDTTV
inactive: saracatinib -0.016 | sotrastaurin -0.015 | alvocidib -0.203 | Tubastatin A 0.003 | [1] -0.01 | defactinib -0.056 | rucaparib 0.073 | [2] 0.115 | encorafenib 0.038 | [3] -0.037 | [4] 0.03 | filanesib -0.028 | zotarolimus -0.006 | idasanutlin -0.038 | alisertib -0.1 | [5] 0.096 | gefitinib -0.019 | [6] -0.042 | lapatinib -0.019 | pictilisib -0.041

SUPT16H (UniProt Q9Y5B9)
UniProt Q9Y5B9, sequence (Q9Y5B9 whole entry, looked up): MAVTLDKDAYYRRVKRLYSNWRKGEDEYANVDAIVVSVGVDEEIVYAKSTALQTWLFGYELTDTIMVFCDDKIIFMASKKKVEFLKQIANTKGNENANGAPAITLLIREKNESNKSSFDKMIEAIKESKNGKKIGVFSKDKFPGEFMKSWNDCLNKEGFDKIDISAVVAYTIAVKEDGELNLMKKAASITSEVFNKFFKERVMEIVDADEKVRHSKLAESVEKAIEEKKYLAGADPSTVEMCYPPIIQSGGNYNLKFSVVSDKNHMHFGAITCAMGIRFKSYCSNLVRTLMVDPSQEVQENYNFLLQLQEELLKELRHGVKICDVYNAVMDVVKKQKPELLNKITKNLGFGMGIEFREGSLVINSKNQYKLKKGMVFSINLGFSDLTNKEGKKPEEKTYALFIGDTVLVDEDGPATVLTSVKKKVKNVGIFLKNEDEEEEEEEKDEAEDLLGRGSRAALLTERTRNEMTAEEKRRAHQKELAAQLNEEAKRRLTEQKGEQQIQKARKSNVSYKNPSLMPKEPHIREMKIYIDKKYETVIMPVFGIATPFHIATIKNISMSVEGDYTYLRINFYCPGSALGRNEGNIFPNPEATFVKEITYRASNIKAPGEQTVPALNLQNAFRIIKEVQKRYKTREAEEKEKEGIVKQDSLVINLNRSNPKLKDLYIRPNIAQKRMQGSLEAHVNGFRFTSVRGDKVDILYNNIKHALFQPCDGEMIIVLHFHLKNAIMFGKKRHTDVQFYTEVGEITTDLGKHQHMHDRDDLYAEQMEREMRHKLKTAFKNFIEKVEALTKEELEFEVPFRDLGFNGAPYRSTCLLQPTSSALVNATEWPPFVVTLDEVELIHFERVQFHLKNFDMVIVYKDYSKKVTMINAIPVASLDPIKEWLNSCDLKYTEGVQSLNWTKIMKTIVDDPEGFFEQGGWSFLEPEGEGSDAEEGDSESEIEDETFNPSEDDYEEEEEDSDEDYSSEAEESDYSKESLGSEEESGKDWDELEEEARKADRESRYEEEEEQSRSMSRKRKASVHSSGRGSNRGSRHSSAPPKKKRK
inactive: saracatinib -0.125 | sotrastaurin -0.209 | alvocidib -0.359 | Tubastatin A 0.374 | [1] 0.034 | rucaparib -0.104 | [2] 0.024 | encorafenib 0.113 | [3] -0.138 | [4] 0.106 | filanesib -0.026 | zotarolimus 0.104 | idasanutlin -0.057 | alisertib 0.12 | [5] -0.036 | gefitinib 0.062 | [6] -0.023 | lapatinib 0.035 | pictilisib 0.011
active: defactinib -0.476

SMIM20 isoform 2 (UniProt Q8N5G0)
UniProt Q8N5G0, sequence (Q8N5G0 whole entry, looked up): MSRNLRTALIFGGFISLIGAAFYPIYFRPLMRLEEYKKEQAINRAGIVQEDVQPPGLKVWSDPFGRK
inactive: saracatinib 0 | sotrastaurin 0.056 | alvocidib -0.024 | Tubastatin A -0.013 | [1] 0.018 | defactinib -0.138 | rucaparib -0.088 | [2] -0.094 | encorafenib -0.055 | [3] -0.143 | filanesib 0.093 | zotarolimus -0.037 | idasanutlin 0.095 | alisertib -0.056 | [5] 0.024 | gefitinib 0.057 | [6] 0.091 | lapatinib -0.044 | pictilisib -0.044

SNX3 (UniProt O60493)
UniProt O60493, sequence (O60493 whole entry, looked up): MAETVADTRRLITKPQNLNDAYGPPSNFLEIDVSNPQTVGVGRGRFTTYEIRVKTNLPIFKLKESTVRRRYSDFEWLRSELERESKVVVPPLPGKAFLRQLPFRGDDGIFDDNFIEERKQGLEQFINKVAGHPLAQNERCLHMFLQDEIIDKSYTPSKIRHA
inactive: saracatinib -0.086 | sotrastaurin 0.038 | alvocidib -0.016 | Tubastatin A -0.005 | [1] 0.018 | defactinib -0.067 | rucaparib 0.081 | [2] 0.026 | encorafenib 0.194 | [3] -0.079 | [4] -0.049 | filanesib 0.012 | zotarolimus 0.022 | idasanutlin 0.075 | alisertib 0.074 | [5] -0.08 | gefitinib 0.01 | [6] 0.056 | lapatinib -0.026 | pictilisib -0.03

STK38L (UniProt Q9Y2H1)
UniProt Q9Y2H1, sequence (Q9Y2H1 whole entry, looked up): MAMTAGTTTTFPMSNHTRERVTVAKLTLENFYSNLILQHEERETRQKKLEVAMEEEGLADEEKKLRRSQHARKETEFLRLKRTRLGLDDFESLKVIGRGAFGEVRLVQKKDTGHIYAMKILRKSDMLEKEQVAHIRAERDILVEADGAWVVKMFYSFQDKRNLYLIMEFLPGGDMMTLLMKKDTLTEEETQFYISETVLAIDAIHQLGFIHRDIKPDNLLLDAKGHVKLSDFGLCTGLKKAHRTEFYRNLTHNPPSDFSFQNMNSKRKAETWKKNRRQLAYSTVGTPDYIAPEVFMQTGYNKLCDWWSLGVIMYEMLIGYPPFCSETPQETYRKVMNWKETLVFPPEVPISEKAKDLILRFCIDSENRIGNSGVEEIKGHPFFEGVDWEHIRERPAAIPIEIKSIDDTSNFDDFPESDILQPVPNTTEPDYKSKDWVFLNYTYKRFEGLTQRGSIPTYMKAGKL
inactive: saracatinib 0.103 | sotrastaurin 0.035 | alvocidib -0.087 | Tubastatin A -0.067 | [1] 0.002 | defactinib -0.048 | rucaparib -0.052 | [2] 0.024 | encorafenib 0.004 | [3] -0.073 | [4] -0.007 | filanesib -0.009 | zotarolimus 0.036 | idasanutlin -0.095 | alisertib 0.037 | gefitinib 0.029 | [6] -0.064 | pictilisib 0.05

SLC35B1 isoform 2 (UniProt P78383)
UniProt P78383, sequence (P78383 whole entry, looked up): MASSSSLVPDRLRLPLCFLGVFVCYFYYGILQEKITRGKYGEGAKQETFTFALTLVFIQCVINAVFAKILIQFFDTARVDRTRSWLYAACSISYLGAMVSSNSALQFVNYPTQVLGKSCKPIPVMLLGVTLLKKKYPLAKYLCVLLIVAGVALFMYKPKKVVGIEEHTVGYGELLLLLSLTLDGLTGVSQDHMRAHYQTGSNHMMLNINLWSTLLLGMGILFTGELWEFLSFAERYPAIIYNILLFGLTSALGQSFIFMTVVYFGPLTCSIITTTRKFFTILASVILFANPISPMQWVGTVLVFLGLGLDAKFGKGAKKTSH
inactive: saracatinib 0.036 | sotrastaurin -0.03 | alvocidib 0.031 | Tubastatin A 0.037 | [1] -0.003 | defactinib 0.026 | rucaparib -0.051 | [2] 0.011 | encorafenib 0.132 | [3] -0.127 | [4] -0.106 | filanesib -0.037 | zotarolimus -0.005 | alisertib -0.232 | gefitinib -0.022 | [6] 0.129

SMDT1 (UniProt Q9H4I9)
UniProt Q9H4I9, sequence (Q9H4I9 whole entry, looked up): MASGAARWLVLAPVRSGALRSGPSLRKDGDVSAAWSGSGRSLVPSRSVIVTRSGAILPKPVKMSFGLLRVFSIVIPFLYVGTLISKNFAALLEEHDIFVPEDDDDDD
inactive: saracatinib 0.092 | sotrastaurin -0.077 | alvocidib -0.005 | Tubastatin A 0.035 | defactinib 0.014 | rucaparib 0.057 | [2] -0.064 | encorafenib 0.011 | [3] 0.003 | [4] -0.053 | zotarolimus -0.014 | idasanutlin -0.087 | alisertib -0.058 | [6] 0.014 | pictilisib 0.095
active: filanesib -0.39

STK39 (UniProt Q9UEW8)
inactive: saracatinib -0.014 | sotrastaurin -0.017 | alvocidib 0.013 | Tubastatin A 0.009 | [1] -0.045 | defactinib -0.015 | rucaparib 0.014 | [2] -0.008 | encorafenib 0.039 | [3] 0.056 | [4] -0.016 | filanesib -0.033 | zotarolimus 0.062 | idasanutlin -0.06 | alisertib -0.044 | [5] 0.034 | gefitinib -0.014 | [6] -0.036 | lapatinib -0.002 | pictilisib 0.107
